# According to PubChem BioAssay (EPA / NIEHS):
# Where “and” joins values, the source holds several entries; their conditions need not be identical. Identical values can stand only once. Inconclusive results are not listed. Calls of active or inactive are those of the source. How the source made its calls: active means hit-call score of the fitted dose curve at least 0.9, where 1 is the maximum; inconclusive means response in the unintended direction; inactive means score below 0.9.
# Legend:
# [1] = TOX21_TRB_BLA_Agonist_Followup_viability: Viability Assessment in the Tox21 Thyroid Hormone Receptor beta Agonism Beta-lactamase (BLA) Follow-Up Assay (AID 2283956)
# In short: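 Viability was read as CellTiter-Glo luminescence in the same wells as the TRb-bla agonist read-out. HEK293T GAL4-TRb LBD cells were treated for 18 h (37C, 5% CO2) at 11 concentrations in triplicate. Fits were bidirectional versus DMSO baseline.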
# [2] = molecular target: human Fibroblast Growth Factor Receptor 1 (FGFR1), FGFR1 (gene 2260) (UniProt P11362); test: NVS_ENZ_hFGFR1: NovaScreen (NVS) Enzymatic Assay for human Fibroblast Growth Factor Receptor 1 (FGFR1) (AID 2283159);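 on AC50: hits lower the signal so potencies describe inhibitors of the kinase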
# In short: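 Cell-free recombinant kinase with fluorescent substrate, product separated by electrophoretic mobility shift; read 1 hour after dosing, loss of signal relative to DMSO. Initial screen in duplicate at 25 uM, actives followed in concentration series.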
# [3] = molecular target: human Mitogen-Activated Protein Kinase 1 (MAPK 1), MAPK1 (gene 5594) (UniProt P28482); test: NVS_ENZ_hMAPK1: NovaScreen (NVS) Enzymatic Assay for human Mitogen-Activated Protein Kinase 1 (MAPK 1) (AID 2283175)
# In short: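 Cell-free recombinant human MAPK1 enzymatic assay, fluorescence/electrophoretic mobility shift read at 1 h; loss of signal vs DMSO. Primary screen in duplicate at 25 uM; actives (e.g. ≥30% inhibition) run as concentration-response up to 50 uM.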
# [4] = molecular target: rat Acetylcholinesterase (AChE), Ache (gene 83817) (UniProt P37136); test: NVS_ENZ_rAChE: NovaScreen (NVS) Enzymatic Assay for rat Acetylcholinesterase (AChE) (AID 2283233)
# In short: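 Compounds first screened at 25 uM in duplicate, then those passing threshold tested in concentration series up to 50 uM, against AChE from rat brain membranes. Enzyme activity read by absorbance at 0.33 h; inhibition scored versus DMSO.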
# [5] = test system: rat Monoamine Oxidase, MAO-A, Peripheral (MAOAP), gene 29253; test: NVS_ENZ_rMAOAP: NovaScreen (NVS) Enzymatic Assay for rat Monoamine Oxidase, MAO-A, Peripheral (MAOAP) (AID 2283237)
# In short: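 Scintillation counting tracked MAO-A activity in a cell-free rat liver mitochondrial membrane prep, read 1.17 hours after compound addition. Single-point duplicate testing at 25 uM preceded concentration-response follow-up; activity was fitted relative to DMSO.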
# [6] = molecular target: human Neonicotinoid receptor (NNR), CHRNA2 (gene 1135) (UniProt Q15822); test: NVS_LGIC_hNNR_NBungSens: NovaScreen (NVS) Ligand-Gated Ion Channel Assay for human Neonicotinoid receptor (NNR) (AID 2283313)
# In short: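 Compounds first screened in duplicate at 25 uM, then actives re-tested in single-replicate dose series up to 50 uM. Binding measured as displacement of specific radioligand from neuroblastoma membrane receptors after 2 h, scintillation read on filters.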
# [7] = molecular target: bovine Gamma-Aminobutyric Acid Type A Receptor BDZ, alpha 1 site (GABARa1), GABRA1 (gene 780973) (UniProt P08219); test: NVS_LGIC_bGABARa1: NovaScreen (NVS) Ligand-Gated Ion Channel Assay for bovine Gamma-Aminobutyric Acid Type A Receptor BDZ, alpha 1 site (GABARa1) (AID 2283321)
# In short: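 Bovine cortex membrane preparation, benzodiazepine site on GABA-A alpha1; specific radioligand displacement read after 0.75 h by filtration and scintillation. Screen at 25 uM, then singleton titrations up to 50 uM; DMSO baseline.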
# [8] = molecular target: human Caspase 2 (CASP2), CASP2 (gene 835) (UniProt P42575); test: NVS_ENZ_hCASP2: NovaScreen (NVS) Enzymatic Assay for human Caspase 2 (CASP2) (AID 2283135)
# In short: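 Single-point duplicate testing at 25 uM preceded concentration series topping at 50 uM. Activity of the recombinant E. coli-derived protease was followed by fluorescent substrate cleavage 1 h post-dosing, relative to DMSO.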
# [9] = molecular target: Bile acid receptor (Homo sapiens) (UniProt Q96RI1); test: NVS_NR_hFXR_Agonist: NovaScreen (NVS) Nuclear Receptor Binding Assay for human Farnesoid X Receptor Agonism (FXR) (AID 2283347)
# In short: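 Agonist-mode FXR assay read by time-resolved FRET 1 h after compound addition, using isolated human receptor protein without cells. Duplicate 25 uM single-point primary screen, concentration series for confirmed actives; DMSO as baseline.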
# [10] = molecular target: human Ephrin type-A Receptor 2 (EphA2), EPHA2 (gene 1969) (UniProt P29317); test: NVS_ENZ_hEphA2: NovaScreen (NVS) Enzymatic Assay for human Ephrin type-A Receptor 2 (EphA2) (AID 2283155)
# In short: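 Enzyme activity of recombinant EphA2 read by fluorescence after mobility-shift separation, 1 h after dosing. Chemicals first tested at 25 uM (duplicate); those passing threshold run as concentration series, top 50 uM, single replicate, relative to DMSO.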
# [11] = molecular target: human Tyrosine Protein Kinase Receptor Tie-2 (Tie2), TEK (gene 7010) (UniProt Q02763); test: NVS_ENZ_hTie2: NovaScreen (NVS) Enzymatic Assay for human Tyrosine Protein Kinase Receptor Tie-2 (Tie2) (AID 2283225)
# In short: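 Substrate and product were separated by mobility shift and detected by fluorescence after a 1-hour reaction with recombinant Tie2. Chemicals passing a 25 uM single-point screen were titrated to a maximum of 50 uM. Results were normalized to DMSO baseline.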
# [12] = molecular target: human p21 Activated Kinase 4 (PAK4), PAK4 (gene 10298) (UniProt O96013); test: NVS_ENZ_hPAK4: NovaScreen (NVS) Enzymatic Assay for human p21 Activated Kinase 4 (PAK4) (AID 2283189)
# In short: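 Extracted PAK4 enzyme activity read by fluorescence with mobility-shift separation 1 h after chemical addition. Duplicate single-concentration screen at 25 uM, DMSO as negative control.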
# [13] = molecular target: human Phosphatase and Tensin Homolog (PTEN), PTEN (gene 5728) (UniProt P60484); test: NVS_ENZ_hPTEN: NovaScreen (NVS) Enzymatic Assay for human Phosphatase and Tensin Homolog (PTEN) (AID 2283203)
# In short: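 Loss of fluorescent product signal after mobility-shift separation reports PTEN activity, recombinant human enzyme, 1 h after compound addition. Single 25 uM duplicate screen, then concentration-response on actives; DMSO baseline.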
# [14] = molecular target: human Aurora Kinase A - serine/threonine-protein Kinase 6 (AurA), AURKA (gene 6790) (UniProt O14965); test: NVS_ENZ_hAurA: NovaScreen (NVS) Enzymatic Assay for human Aurora Kinase A - serine/threonine-protein Kinase 6 (AurA) (AID 2283142)
# In short: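 Recombinant human AurA activity read by fluorescence after mobility-shift separation of product from substrate; 1 hour incubation. Chemicals first run in duplicate at 25 uM, then concentration series to 50 uM if over threshold; fitted relative to DMSO.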
# PPP2CA (gene 5515) = PPP2CA (gene 5515) (UniProt P67775); test: NVS_ENZ_hPPP2CA: NovaScreen (NVS) Enzymatic Assay for human Protein Phosphatase 2 Aatalytic subunit Alpha (PPP2CA) (AID 2283199)
# In short: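 Cell-free phosphatase activity: fluorescent substrate turnover by recombinant human enzyme, resolved by mobility shift at 1.33 h. Compounds passing the 25 uM duplicate primary screen were rerun in singleton series with a 50 uM top concentration.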
# [15] = molecular target: human Protein Tyrosine Phosphatase Non-receptor Type 2 (PTPN2), PTPN2 (gene 5771) (UniProt P17706); test: NVS_ENZ_hPTPN2: NovaScreen (NVS) Enzymatic Assay for human Protein Tyrosine Phosphatase Non-receptor Type 2 (PTPN2) (AID 2283207)
# In short: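 Activity measured as fluorescence after mobility-shift separation of substrate and product, 1 h after compound. Duplicate single-point 25 uM primary testing, concentration series for actives; inhibition scored as signal loss relative to DMSO baseline.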
# [16] = molecular target: human Raf-1 Proto-Oncogene, serine/threonine Kinase (RAF1), RAF1 (gene 5894) (UniProt P04049); test: NVS_ENZ_hRAF1: NovaScreen (NVS) Enzymatic Assay for human Raf-1 Proto-Oncogene, serine/threonine Kinase (RAF1) (AID 2283216)
# In short: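 Single-point screening at 25 uM (duplicate), followed by singleton concentration-response to 50 uM maximum for chemicals exceeding threshold. Enzyme activity from fluorescent substrate-product mobility-shift separation after 1 h, relative to DMSO.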
# [17] = molecular target: Norway rat Vesicular Monoamine Transporter (VMAT2), neurotransmitter transporter, Slc18a2 (gene 25549) (UniProt Q01827); test: NVS_TR_rVMAT2: NovaScreen (NVS) Transporter Assay for Norway rat Vesicular Monoamine Transporter (VMAT2), neurotransmitter transporter (AID 2283376);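 further: actives lower the bound radioligand signal below the DMSO level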
# In short: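 Using rat forebrain membranes, specific radioligand binding to VMAT2 was measured by filtration and scintillation counting after 1 hour. Chemicals screened at 25 uM in duplicate, actives retested in concentration series, DMSO baseline.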
# [18] = molecular target: rat Neurotensin Receptor (NTS), Ntsr1 (gene 366274) (UniProt P20789); test: NVS_GPCR_rNTS: NovaScreen (NVS) G Protein-Coupled Receptor Assay for rat Neurotensin Receptor (NTS) (AID 2283308)
# In short: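 Single-point duplicates at 25 uM, then concentration series to 50 uM max for hits, measured radioligand displacement on rat forebrain membrane preparations. Bound label counted by filtration scintillation at 1 h; signal loss relative to DMSO fitted.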
# [19] = molecular target: human Protein Tyrosine Phosphatase Receptor Type C (PTPRC), PTPRC (gene 5788) (UniProt P08575); test: NVS_ENZ_hPTPRC: NovaScreen (NVS) Enzymatic Assay for human Protein Tyrosine Phosphatase Receptor Type C (PTPRC) (AID 2283212)
# In short: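 Absorbance-based phosphatase activity of human PTPRC protein extracted from yeast was measured 1 h post-dosing. Compounds first tested at 25 uM in duplicate, then those passing threshold in singleton concentration series to 50 uM.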
# [20] = molecular target: Voltage-dependent N-type calcium channel subunit alpha-1B (Rattus norvegicus) (UniProt Q02294); test: NVS_IC_rCaChN: NovaScreen (NVS) Ion Channel Assay for rat Calcium Channel, Type N (CaChN) (AID 2283317)
# [21] = test system: rat Monoamine Oxidase, MAO-A, Central (MAOAC), gene 29253; test: NVS_ENZ_rMAOAC: NovaScreen (NVS) Enzymatic Assay for rat Monoamine Oxidase, MAO-A, Central (MAOAC) (AID 2283243);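 further: potency refers to inhibition seen as signal drop below DMSO baseline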
# In short: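 Enzyme from rat brain, cell-free radiodetection format. Counts taken at 1.5 h; activity fitted against DMSO baseline, loss of signal marking inhibition. Confirmatory concentration series followed the 25 uM duplicate screen.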
# rat Acetylcholinesterase (AChE), Ache (gene 83817), sequence (P37136 whole entry, looked up): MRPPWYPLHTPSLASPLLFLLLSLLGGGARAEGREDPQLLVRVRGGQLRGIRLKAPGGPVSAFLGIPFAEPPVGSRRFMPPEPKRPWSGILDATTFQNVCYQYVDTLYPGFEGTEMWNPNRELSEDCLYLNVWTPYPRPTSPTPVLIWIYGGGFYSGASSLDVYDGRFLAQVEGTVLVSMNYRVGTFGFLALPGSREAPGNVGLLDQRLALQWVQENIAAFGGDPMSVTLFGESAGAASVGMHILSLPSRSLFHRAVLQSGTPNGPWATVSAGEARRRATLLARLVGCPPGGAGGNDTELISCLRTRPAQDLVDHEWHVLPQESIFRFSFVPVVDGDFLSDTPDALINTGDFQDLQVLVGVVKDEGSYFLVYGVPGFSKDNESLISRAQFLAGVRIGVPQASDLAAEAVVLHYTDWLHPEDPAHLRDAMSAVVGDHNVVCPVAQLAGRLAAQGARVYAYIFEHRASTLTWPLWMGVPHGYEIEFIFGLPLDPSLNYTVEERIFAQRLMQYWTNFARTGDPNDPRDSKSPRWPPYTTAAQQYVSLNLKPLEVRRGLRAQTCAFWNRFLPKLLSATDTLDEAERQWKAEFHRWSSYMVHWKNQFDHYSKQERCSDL
# Norway rat Vesicular Monoamine Transporter (VMAT2), neurotransmitter transporter, Slc18a2 (gene 25549), sequence (Q01827 whole entry, looked up): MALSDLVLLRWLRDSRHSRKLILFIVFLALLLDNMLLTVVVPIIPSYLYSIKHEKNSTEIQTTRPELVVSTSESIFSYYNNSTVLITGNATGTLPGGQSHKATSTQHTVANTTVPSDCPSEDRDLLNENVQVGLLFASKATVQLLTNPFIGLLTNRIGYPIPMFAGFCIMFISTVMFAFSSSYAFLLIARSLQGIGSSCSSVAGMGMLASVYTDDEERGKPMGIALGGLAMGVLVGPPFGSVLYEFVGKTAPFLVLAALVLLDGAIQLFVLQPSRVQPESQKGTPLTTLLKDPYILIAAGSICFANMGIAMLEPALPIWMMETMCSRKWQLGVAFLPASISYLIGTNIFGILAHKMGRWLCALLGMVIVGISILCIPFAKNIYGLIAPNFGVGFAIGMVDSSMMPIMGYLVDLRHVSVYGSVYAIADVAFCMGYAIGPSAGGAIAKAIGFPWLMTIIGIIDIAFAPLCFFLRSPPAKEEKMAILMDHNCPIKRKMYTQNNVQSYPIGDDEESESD
# human Mitogen-Activated Protein Kinase 1 (MAPK 1), MAPK1 (gene 5594), sequence (P28482 whole entry, looked up): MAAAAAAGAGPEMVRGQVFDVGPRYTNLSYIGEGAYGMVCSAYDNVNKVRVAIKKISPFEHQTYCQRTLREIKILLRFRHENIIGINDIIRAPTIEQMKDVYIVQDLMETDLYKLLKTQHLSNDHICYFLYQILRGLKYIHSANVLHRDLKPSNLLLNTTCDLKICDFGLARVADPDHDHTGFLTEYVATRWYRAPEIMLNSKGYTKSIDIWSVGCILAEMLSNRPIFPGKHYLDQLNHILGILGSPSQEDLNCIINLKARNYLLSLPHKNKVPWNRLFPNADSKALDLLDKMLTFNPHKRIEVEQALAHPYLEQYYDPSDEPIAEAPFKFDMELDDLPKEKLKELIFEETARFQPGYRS
# human Fibroblast Growth Factor Receptor 1 (FGFR1), FGFR1 (gene 2260), sequence (P11362 whole entry, looked up): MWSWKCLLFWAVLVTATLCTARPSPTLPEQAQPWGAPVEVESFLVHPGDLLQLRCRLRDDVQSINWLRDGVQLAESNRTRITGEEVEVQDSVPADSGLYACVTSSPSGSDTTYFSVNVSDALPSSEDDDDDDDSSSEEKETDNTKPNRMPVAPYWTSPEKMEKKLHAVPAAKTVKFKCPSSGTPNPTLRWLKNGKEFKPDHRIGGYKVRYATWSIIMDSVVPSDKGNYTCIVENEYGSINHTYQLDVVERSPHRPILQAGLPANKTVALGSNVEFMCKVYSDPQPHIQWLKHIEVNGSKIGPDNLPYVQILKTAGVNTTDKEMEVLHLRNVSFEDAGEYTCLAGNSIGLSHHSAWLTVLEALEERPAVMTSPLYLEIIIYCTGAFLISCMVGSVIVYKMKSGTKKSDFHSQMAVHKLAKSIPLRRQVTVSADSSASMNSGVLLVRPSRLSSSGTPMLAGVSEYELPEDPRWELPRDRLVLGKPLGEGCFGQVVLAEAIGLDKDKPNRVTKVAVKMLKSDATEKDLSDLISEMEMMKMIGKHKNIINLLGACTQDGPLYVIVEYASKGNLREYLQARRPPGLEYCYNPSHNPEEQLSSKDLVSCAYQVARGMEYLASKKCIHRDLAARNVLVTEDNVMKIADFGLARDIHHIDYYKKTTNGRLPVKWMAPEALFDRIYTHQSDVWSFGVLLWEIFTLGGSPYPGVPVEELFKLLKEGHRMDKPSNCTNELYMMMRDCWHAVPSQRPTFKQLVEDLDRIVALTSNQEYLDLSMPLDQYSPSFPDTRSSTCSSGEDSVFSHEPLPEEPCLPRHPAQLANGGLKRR
# human Tyrosine Protein Kinase Receptor Tie-2 (Tie2), TEK (gene 7010), sequence (Q02763 whole entry, looked up): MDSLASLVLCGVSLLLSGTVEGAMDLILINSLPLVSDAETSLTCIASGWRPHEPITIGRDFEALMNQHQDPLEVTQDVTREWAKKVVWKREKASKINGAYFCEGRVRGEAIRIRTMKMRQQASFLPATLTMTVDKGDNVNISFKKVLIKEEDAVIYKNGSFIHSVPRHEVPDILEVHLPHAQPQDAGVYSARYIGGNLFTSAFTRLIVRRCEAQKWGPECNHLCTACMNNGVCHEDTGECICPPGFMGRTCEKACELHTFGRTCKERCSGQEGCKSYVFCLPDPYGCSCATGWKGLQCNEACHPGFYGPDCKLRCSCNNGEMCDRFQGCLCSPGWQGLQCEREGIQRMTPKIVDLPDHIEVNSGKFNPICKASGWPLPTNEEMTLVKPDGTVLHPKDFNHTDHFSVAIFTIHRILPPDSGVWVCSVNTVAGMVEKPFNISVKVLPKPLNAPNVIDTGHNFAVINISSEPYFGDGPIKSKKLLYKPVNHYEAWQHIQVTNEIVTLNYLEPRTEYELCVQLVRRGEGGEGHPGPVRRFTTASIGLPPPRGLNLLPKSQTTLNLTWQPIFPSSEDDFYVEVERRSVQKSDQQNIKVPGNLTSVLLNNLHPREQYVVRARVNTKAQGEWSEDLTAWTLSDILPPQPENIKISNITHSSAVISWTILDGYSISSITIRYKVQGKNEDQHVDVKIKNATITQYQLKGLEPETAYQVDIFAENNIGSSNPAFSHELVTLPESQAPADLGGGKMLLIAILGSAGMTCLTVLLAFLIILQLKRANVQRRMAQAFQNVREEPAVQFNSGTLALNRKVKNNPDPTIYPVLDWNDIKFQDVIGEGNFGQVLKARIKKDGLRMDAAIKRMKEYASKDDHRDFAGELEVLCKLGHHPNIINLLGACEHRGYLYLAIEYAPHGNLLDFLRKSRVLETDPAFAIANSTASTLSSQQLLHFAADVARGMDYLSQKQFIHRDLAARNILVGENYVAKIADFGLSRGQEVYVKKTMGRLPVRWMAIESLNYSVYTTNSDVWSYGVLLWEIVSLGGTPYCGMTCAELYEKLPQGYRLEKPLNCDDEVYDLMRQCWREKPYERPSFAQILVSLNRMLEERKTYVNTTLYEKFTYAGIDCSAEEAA
# human Ephrin type-A Receptor 2 (EphA2), EPHA2 (gene 1969), sequence (P29317 whole entry, looked up): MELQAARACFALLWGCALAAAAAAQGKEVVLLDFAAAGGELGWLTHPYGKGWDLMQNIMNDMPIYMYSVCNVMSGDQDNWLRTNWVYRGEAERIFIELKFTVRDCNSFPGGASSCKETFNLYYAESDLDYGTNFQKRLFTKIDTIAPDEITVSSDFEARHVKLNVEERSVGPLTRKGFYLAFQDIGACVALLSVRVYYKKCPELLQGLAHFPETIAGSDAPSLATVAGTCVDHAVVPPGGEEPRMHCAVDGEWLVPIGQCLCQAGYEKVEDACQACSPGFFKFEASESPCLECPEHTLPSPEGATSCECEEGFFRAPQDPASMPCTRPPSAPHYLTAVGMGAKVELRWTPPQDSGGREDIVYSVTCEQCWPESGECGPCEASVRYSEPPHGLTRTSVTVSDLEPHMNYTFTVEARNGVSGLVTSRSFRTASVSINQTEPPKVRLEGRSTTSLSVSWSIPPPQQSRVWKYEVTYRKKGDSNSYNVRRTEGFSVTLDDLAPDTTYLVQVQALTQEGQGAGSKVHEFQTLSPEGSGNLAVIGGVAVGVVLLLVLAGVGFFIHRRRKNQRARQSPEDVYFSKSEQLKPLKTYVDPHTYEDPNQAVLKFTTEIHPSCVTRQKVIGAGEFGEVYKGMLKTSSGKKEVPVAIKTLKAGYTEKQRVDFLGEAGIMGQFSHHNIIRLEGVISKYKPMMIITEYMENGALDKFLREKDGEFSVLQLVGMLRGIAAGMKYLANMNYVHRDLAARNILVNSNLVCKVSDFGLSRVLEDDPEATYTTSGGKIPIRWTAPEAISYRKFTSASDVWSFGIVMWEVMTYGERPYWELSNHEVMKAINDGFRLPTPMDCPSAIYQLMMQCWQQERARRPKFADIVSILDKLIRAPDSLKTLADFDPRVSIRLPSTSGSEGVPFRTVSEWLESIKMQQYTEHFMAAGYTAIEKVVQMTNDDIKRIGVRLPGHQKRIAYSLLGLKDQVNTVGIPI
# bovine Gamma-Aminobutyric Acid Type A Receptor BDZ, alpha 1 site (GABARa1), GABRA1 (gene 780973), sequence (P08219 whole entry, looked up): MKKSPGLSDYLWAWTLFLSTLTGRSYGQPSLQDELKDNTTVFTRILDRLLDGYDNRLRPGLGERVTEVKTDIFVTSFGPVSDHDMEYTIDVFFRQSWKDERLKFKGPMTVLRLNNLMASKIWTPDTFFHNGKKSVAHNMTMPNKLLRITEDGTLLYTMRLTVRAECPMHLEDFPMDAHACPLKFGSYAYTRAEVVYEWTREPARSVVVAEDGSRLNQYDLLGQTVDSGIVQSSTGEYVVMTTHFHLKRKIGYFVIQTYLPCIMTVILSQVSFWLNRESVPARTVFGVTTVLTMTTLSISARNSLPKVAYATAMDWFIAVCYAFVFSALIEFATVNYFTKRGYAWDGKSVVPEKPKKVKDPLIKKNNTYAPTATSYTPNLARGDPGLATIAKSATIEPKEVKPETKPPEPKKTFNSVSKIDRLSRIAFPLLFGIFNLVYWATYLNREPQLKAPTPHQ
structure (smiles),measurement,setting,value
O=C(O)Cc1cc(I)c(Oc2ccc(O)c(I)c2)c(I)c1,outcome,[1],inactive
CCCCCCCC=O,outcome,[2],inactive
same,outcome,[3],inactive
same,outcome,[4],inactive
same,outcome,[5],inactive
CN(C)CCCN1c2ccccc2Sc2ccc(Cl)cc21,outcome,[2],inactive
same,AC50,[6],35.7 µM (active)
same,outcome,[7],inactive
CCCCOC(=O)c1ccc(O)cc1,outcome,[8],inactive
same,AC50,[7],35.1 µM (active)
same,outcome,[9],inactive
Cc1ncc(CO)c(CO)c1O,outcome,[10],inactive
[O-]n1ccccc1=S.[O-]n1ccccc1=S.[Zn+2],outcome,[2],inactive
same,outcome,[11],inactive
COCCO,outcome,[2],inactive
same,outcome,[3],inactive
same,outcome,[12],inactive
same,outcome,[13],inactive
CC/C(=C(/CC)c1ccc(O)cc1)c1ccc(O)cc1,outcome,[14],inactive
same,AC50,[2],37 µM (active)
same,outcome,PPP2CA (gene 5515),inactive
same,outcome,[13],inactive
same,outcome,[15],inactive
same,outcome,[16],inactive
same,outcome,[11],inactive
same,AC50,[17],12 µM (active) and 14.7 µM (active) and 20.5 µM (active)
Cc1cn([C@H]2C[C@H](N=[N+]=[N-])[C@@H](CO)O2)c(=O)[nH]c1=O,outcome,[2],inactive
same,outcome,[3],inactive
same,outcome,[18],inactive
CCCCC(CC)COC(=O)CCCCC(=O)OCc1ccccc1 (stereo not given),outcome,[2],inactive
same,outcome,[11],inactive
CC(C)c1cccc(C(C)C)c1,outcome,[10],inactive
same,outcome,[19],inactive
same,outcome,[20],inactive
CC(C)=CCC/C(C)=C\CO,outcome,[2],inactive
same,outcome,[4],inactive
same,outcome,[1],inactive
CCCCc1oc2ccccc2c1C(=O)c1cc(I)c(OCCN(CC)CC)c(I)c1,outcome,[10],inactive
same,outcome,[12],inactive
same,outcome,[4],inactive
same,AC50,[21],18.9 µM (active)
O=C(O)c1ccc2c(c1)nc(C(=O)NC1CCN(C3CC3)CC1)n2Cc1cc(-c2ccc(Cl)s2)on1,outcome,[2],inactive
same,outcome,[11],inactive
COCc1nnc(-c2ccc[n+]([O-])c2)n1-c1c(Cl)c(Cl)cc2[nH]c(=O)c(=O)[nH]c12,outcome,[2],inactive
same,outcome,[7],inactive
